ATXN viability: Viability Counterscreen for Primary qHTS for Inhibitors of ATXN expression | S2 cells (HEK-293 line with an ATXN2-luciferase reporter) viability, CellTiter-Fluor protease fluorescence, 24 h | Potency, µM (highest dose often 56.7 µM), hits mostly cytotoxic | actives 0.49% (n = 400,000) | AID 651635, 2014; further: potency means the concentration at half of the fitted maximal effect; nearly all actives have a fitted effect of over 40% in size
mIDH1 inhibitor: qHTS for Inhibitors of mutant isocitrate dehydrogenase 1 (IDH1): qHTS | AID 602179, 2012 | IDH1-R132H enzyme, NADPH consumption, diaphorase/resazurin fluorescence | actives 0.093% (n = 390,000) | Potency, µM (highest dose often 76.6 µM), for inactives: at the top dose activity change, negative = inhibition, hits mostly inhibitors; further: potency means the concentration at half of the fitted maximal effect; on the % scale 0 is the no-effect control and ±100 the full control effect; nearly all actives have a fitted effect of over 65% in size
Target sequence (O75874 whole entry R132H, stated change not applied): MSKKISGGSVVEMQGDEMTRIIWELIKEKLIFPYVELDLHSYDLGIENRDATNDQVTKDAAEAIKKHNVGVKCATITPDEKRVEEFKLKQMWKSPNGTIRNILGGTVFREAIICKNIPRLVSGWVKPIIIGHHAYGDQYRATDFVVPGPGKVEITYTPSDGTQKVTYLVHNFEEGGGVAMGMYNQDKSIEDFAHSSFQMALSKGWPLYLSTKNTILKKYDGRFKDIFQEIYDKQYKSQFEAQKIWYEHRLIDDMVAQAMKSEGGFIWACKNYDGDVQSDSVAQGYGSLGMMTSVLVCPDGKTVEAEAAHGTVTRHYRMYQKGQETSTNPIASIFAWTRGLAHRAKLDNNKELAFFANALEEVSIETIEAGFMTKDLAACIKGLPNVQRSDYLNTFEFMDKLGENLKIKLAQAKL
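IDH1-R132H (0.5 ug/mL) preincubated 30 min with compound, then NADPH (0.016 mM) and alpha-KG (2 mM) added; 80 min at RT, pH 7.5. Remaining NADPH coupled via diaphorase/resazurin to fluorescence (540/590 nm); concentration-response curves normalized to no-enzyme control.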
TGFb inhibitor: qHTS for Inhibitors of TGF-b. actives 1.2% (n = 410,000). Potency, µM (series often up to 46.1 µM), inactives show at the highest dose activity, negative = inhibition, actives largely listed as inhibitors. AID 588855, 2011. HepG2 CAGA-GFP TGF-b/SMAD3 reporter, GFP fluorescence, 18 h; TGF-beta stimulated, 500 pg/mL final; further: potency means the concentration at half of the fitted maximal effect; on the % scale 0 is the no-effect control and ±100 the full control effect; nearly all actives have a fitted effect of over 65% in size
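Smad-responsive CAGA-GFP expression was quantified in HEPG2 cells exposed to compounds and 500 pg/mL final TGF-beta for 18 h at 37 degrees C; unstimulated wells defined full inhibition.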
ATXN2 expr inh: Primary qHTS for Inhibitors of ATXN expression; actives 0.72% (n = 360,000); Potency, µM (titrated, usually from 57 µM), for the others: top-dose activity change, negative = inhibition, hits mostly inhibitors; HEK-293 ATXN2-luciferase reporter, luminescence, 24 h; further: potency means the concentration at half of the fitted maximal effect; on the % scale 0 is the no-effect control and ±100 the full control effect; nearly all actives have a fitted effect of over 55% in size
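qHTS (up to 57 uM final) was run with 24 h compound exposure of reporter cells at 37 °C. Each well was multiplexed: SteadyGlo luminescence measured ATXN2-luciferase expression after a fluorogenic Gly-Phe-AFC viability readout (25 uM final).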
HepG2 viability: qHTS for Inhibitors of TGF-b: Cytotox Counterscreen | HepG2 CAGA-GFP viability, ATP luminescence, 18 h | actives 0.76% (n = 410,000) | Potency, µM (titrated, usually from 46.1 µM), inactives show top-dose activity change, negative = cytotoxicity, actives largely listed as cytotoxic | AID 588856, 2011; further: potency means the concentration at half of the fitted maximal effect
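HepG2 CAGA-GFP cells (1000/well, DMEM with 1% FBS) received compound, then TGF-beta at 500 pg/mL final, and were incubated 18 hours at 37 degrees C. Viability was read by CellTiter-Glo luminescence. Media-only wells were set as complete cell-killing and DMSO as no toxicity.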
LDHA block: qHTS assay for inhibitors of human lactate dehydrogenase; L-lactate dehydrogenase A chain (Homo sapiens), P00338; purified LDHA, NADH/diaphorase-resazurin fluorescence; hits give low values; activity change, % (values are at about 110 or 230 µM); actives 0.15% (n = 480,000); in the data active means activity change below about -30%; inconclusive means mostly about -25% to -30%;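 further: plate controls were DMSO wells for no effect and wells without enzyme for full effect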
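Resorufin fluorescence (ex540/em590), read at 0 and 20 min after diaphorase/resazurin addition, reports the NADH left after a 5 min room-temperature reaction of 2 nM human LDH5 with 0.06 mM NADH and 0.2 mM pyruvate.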
IDH1 autofl: qHTS for Inhibitors of mutant isocitrate dehydrogenase 1 (IDH1): Cherrypicks Autofluorescence Interference; Resorufin detection reagent fluorescence interference, cell-free; inhibition of signal, % at 51.2 µM; shares compounds with mIDH1 inhibitor; 750 tested, under 10 active;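 further: 0% = wells with normal resorufin and full inhibition = wells lacking resorufin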
IDH1 WT: qHTS for Inhibitors of mutant isocitrate dehydrogenase 1 (IDH1): Cherrypicks in WT IDH1 | actives 9% (n = 750) | Potency, µM (top dose mostly 115 µM), inactives show at the top dose activity change, negative = inhibition, hits mostly inhibitors | AID 623995, 2012 | shares compounds with mIDH1 inhibitor | WT IDH1 enzyme, NADPH diaphorase/resazurin fluorescence;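 further: potency means the concentration at half of the fitted maximal effect; 0% = full WT IDH1 enzyme control and full inhibition = no enzyme wells; nearly all actives have a fitted effect of over 55% in size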
Target sequence (O75874 whole entry, looked up): as the sequence (O75874 whole entry R132H, stated change not applied) above, with H132R counted along it
mIDH1 confirm: qHTS for Inhibitors of mutant isocitrate dehydrogenase 1 (IDH1): Confirmation of Cherrypicks; shares compounds with mIDH1 inhibitor; IDH1 R132H enzyme, NADPH diaphorase/resazurin fluorescence; Potency, µM (top dose mostly 76.6 µM), without a hit: at the highest dose activity change, negative = inhibition, hits mostly inhibitors; actives 83% (n = 750); AID 624002, 2012; further: potency means the concentration at half of the fitted maximal effect; nearly all actives have a fitted effect of over 50% in size
The depositor's hits bear a star; [ ] = another dose, or the depositor's remark. In the library only some 2.2% were active in any assay of this set; here they are far more common. Unless noted, the call rests on the fitted dose curve; in most records, active means well fitted curve in the direction sought with a large enough effect; inconclusive means small, poorly fitted or top-dose-only effect, or another doubt; inactive means no such curve, though single readings can be large; an effect the other way counts as inactive or inconclusive.

How did C=CCOc1ccc(Br)cc1/C=C1/SC(=Nc2ccc(C(=O)O)cc2)NC1=O do in these assays?
ATXN viability: inactive; mIDH1 inhibitor: 52µM*; TGFb inhibitor: 3%; ATXN2 expr inh: 13%; HepG2 viability: -3%; LDHA block: -5; IDH1 autofl: 9; IDH1 WT: 71µM*; mIDH1 confirm: 28µM*

Results for Nc1cc(=O)[nH]c(=O)n1-c1ccc(Cl)cc1 ?
ATXN viability: inactive; mIDH1 inhibitor: 1%; TGFb inhibitor: 2%; ATXN2 expr inh: -11%; HepG2 viability: 3%; LDHA block: -8

How did O=C(NC1CCCCC1)c1cc(Sc2cccc(Cl)c2)nc2ccccc12 do in these assays?
LDHA block: 12

What do the screens show for `O=S1(=O)CC(N2CCCCC2)CN1Cc1cn(Cc2ccc(F)cc2)nn1` (configuration not stated)?
ATXN viability: inactive; ATXN2 expr inh: 5%; LDHA block: -4

How did CCOC(=O)c1c(C)[nH]c(C(=O)C(C)N(C)Cc2ccccc2)c1C (configuration not stated) do in these assays?
LDHA block: 8

Results for Cc1cc(C)c2cccc(N)c2n1 ?
ATXN viability: inactive; mIDH1 inhibitor: 5%; TGFb inhibitor: 0%; ATXN2 expr inh: 1%; HepG2 viability: -1%; LDHA block: 29

Results for Cc1oc(-c2ccc(Cl)cc2)nc1CS(=O)CC(=O)NCCN1CCCCCC1 (configuration not stated) ?
ATXN viability: inactive; mIDH1 inhibitor: 2%; TGFb inhibitor: inconclusive; HepG2 viability: -51%; LDHA block: -3

What do the screens show for `CCCC(=O)C1=C(c2ccc(C)cc2)N(C(=O)CCC)n2cnnc2S1`?
mIDH1 inhibitor: 40µM*; TGFb inhibitor: inconclusive; HepG2 viability: 20µM*; LDHA block: -5; IDH1 autofl: -3; IDH1 WT: 272%; mIDH1 confirm: 40µM*

Results for COc1ccccc1CCNC(=O)C1CCN(c2nc3ccccc3nc2C(F)(F)F)CC1 ?
ATXN viability: inactive; mIDH1 inhibitor: 3%; TGFb inhibitor: -2%; ATXN2 expr inh: -5%; HepG2 viability: -5%; LDHA block: 0

Results for CC1C/C(=C\c2cccnc2)C(=O)/C(=C/c2cccnc2)C1 (configuration not stated) ?
mIDH1 inhibitor: inconclusive; TGFb inhibitor: inconclusive; ATXN2 expr inh: inconclusive; HepG2 viability: 16µM*; LDHA block: 0; IDH1 autofl: 1; IDH1 WT: 6%; mIDH1 confirm: 45µM*

Results for COc1cccc(NC(=O)c2sc3nc(N4CCOCC4)c4c(c3c2N)CCCC4)c1 ?
ATXN viability: inactive; mIDH1 inhibitor: inconclusive; TGFb inhibitor: -5%; HepG2 viability: -2%; LDHA block: 3; IDH1 autofl: -4; IDH1 WT: 12%; mIDH1 confirm: 7.1µM*

How did O=C(CN1C(=O)CCSc2ccccc21)Nc1cccc(F)c1 do in these assays?
ATXN viability: inactive; mIDH1 inhibitor: 0%; TGFb inhibitor: 0%; ATXN2 expr inh: 7%; HepG2 viability: 3%; LDHA block: -6

Results for CC(=O)N1CCN(C(=O)C(=O)Nc2c3c(nn2-c2ccc(Cl)cc2)CSC3)CC1 ?
ATXN viability: inconclusive; mIDH1 inhibitor: -13%; TGFb inhibitor: 15%; ATXN2 expr inh: 1%; HepG2 viability: 1%; LDHA block: -2

Results for COc1cc(C(=O)N/N=C/c2cn(Cc3ccccc3)c3ccccc23)ccc1O ?
ATXN viability: inactive; mIDH1 inhibitor: 1%; TGFb inhibitor: -19%; ATXN2 expr inh: -6%; HepG2 viability: -6%; LDHA block: -4

Results for Cc1cc(/C=C(\C#N)C(=O)O)c(C)n1-c1ccc(Br)cc1 ?
ATXN viability: inactive; mIDH1 inhibitor: -1%; TGFb inhibitor: -2%; ATXN2 expr inh: 3%; HepG2 viability: -4%; LDHA block: -5

Results for Nc1c(C(=O)NCc2ccccc2)sc2nc(N3CCOCC3)c3c(c12)CCCC3 ?
ATXN viability: inconclusive; mIDH1 inhibitor: inconclusive; TGFb inhibitor: 1%; ATXN2 expr inh: inconclusive; HepG2 viability: 7%; LDHA block: -3; IDH1 autofl: 4; IDH1 WT: inconclusive; mIDH1 confirm: 7.9µM*

Results for CC(=O)C1=C(c2ccccc2)N(C(C)=O)n2c(C)nnc2S1 ?
ATXN viability: inconclusive; mIDH1 inhibitor: 29µM*; TGFb inhibitor: inconclusive; ATXN2 expr inh: inconclusive; HepG2 viability: -83%; LDHA block: -3; IDH1 autofl: -6; IDH1 WT: -130%; mIDH1 confirm: 6.3µM*

Results for O=C(NC1=NCCS1)c1ccc(Cl)c(S(=O)(=O)N2CCCC2)c1 ?
ATXN viability: inactive; mIDH1 inhibitor: 8%; TGFb inhibitor: 3%; ATXN2 expr inh: -6%; HepG2 viability: 7%; LDHA block: 7
